Test results: PubChem BioAssay
Active and inactive are the calls of the source. How the calls were made is not given here.

Target: L-lactate dehydrogenase (Plasmodium falciparum (isolate CDC / Honduras)) (UniProt Q27743)
Experiment: PfLDH activity inhibition – cell lysate, 3D7 strain, counter-screen for P. falciparum growth inhibition project (AID 2304);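 further: 0% = vehicle and 100% = reference inhibitor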
Conditions: P. falciparum 3D7 crude extract, LDH APAD/NBT absorbance; at 2 µM; stronger effect = higher value

Chain of L-lactate dehydrogenase (Plasmodium falciparum (isolate CDC / Honduras)) (Q27743 whole entry, looked up): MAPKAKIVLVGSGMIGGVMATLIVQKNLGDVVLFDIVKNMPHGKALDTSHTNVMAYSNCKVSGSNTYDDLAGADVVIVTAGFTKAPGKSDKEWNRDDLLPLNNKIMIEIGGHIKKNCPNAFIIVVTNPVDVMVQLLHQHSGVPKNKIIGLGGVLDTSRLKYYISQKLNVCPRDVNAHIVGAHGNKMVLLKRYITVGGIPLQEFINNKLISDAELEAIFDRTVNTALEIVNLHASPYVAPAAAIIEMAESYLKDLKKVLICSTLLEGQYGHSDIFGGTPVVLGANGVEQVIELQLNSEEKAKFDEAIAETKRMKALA

**Q.** Which inhibition does the source give for `CC(CCCCCC(=O)Nc1ccc(CC(C)NCCc2cccc(Cl)c2)cc1)NCCc1cccc(Cl)c1` (stereo unspecified) here?
**A.** 1% (inactive)

**Q.** With `COc1cc(CNC2Cc3ccccc3C2)ccc1Oc1ccc2nc[nH]c2c1` as the compound, how does the inhibition read?
**A.** -1% (inactive)

**Q.** For `CCCCCCNc1cc(C)nc(/N=C(\N)Nc2cccc(C(F)(F)F)c2)n1`, which inhibition is on record?
**A.** -2% (inactive)

**Q.** Which inhibition does the source give for `Cc1ccc(-c2nc(Nc3ccncc3)c3ccccc3n2)s1` here?
**A.** 1% (inactive)

**Q.** Which inhibition does the source give for `CC(C)CCN1CCCN(Cc2cccc(C(=O)Nc3ccc(C(C)(C)C)cc3)c2)CC1` here?
**A.** -5% (inactive)

**Q.** Which inhibition does the source give for `O=C(Nc1ccc(-c2ccccc2)cc1)Nc1cccc(Cn2ncc(N3CCCNCC3)c(Cl)c2=O)c1` here?
**A.** -1% (inactive)

**Q.** Which inhibition does the source give for `CN(C)c1ccc(-c2csc(C(=O)NCC3CCN(Cc4ccc(C(C)(C)C)cc4)C3)c2)cc1` (stereo unspecified) here?
**A.** 0% (inactive)

**Q.** For `CCCCCCN1CCC(NCc2cccc(C#N)c2)CC1`, which inhibition is on record?
**A.** -1% (inactive)

**Q.** Which inhibition does the source give for `CC(NC(=O)c1ccc(O)c(-c2ccc(Cl)c(Cl)c2)c1)C(=O)NCCN1CCOCC1` (stereo unspecified) here?
**A.** -3% (inactive)

**Q.** For `O=C(Nc1cc(F)cc(F)c1)N1CCOC(CCN2CCC3(CCc4ccccc43)CC2)(c2ccc(Cl)c(Cl)c2)C1` (stereo unspecified), which inhibition is on record?
**A.** 4% (inactive)

**Q.** Which inhibition does the source give for `O=C(Nc1ccc(OC2CCN(Cc3ccc(F)cc3)CC2)c(Cl)c1)c1ccccc1` here?
**A.** -4% (inactive)

**Q.** Which inhibition does the source give for `O=C(NCCCCN1CCC(c2ccc3c(c2OCCO)CCCC3)CC1)c1ccc(-c2ccc(C(F)(F)F)cc2)cc1` here?
**A.** 6% (inactive)

**Q.** Which inhibition does the source give for `O=C(Nc1ccccc1)N(Cc1cccc(-c2ccc(CNCCc3ccccc3)cc2)c1)C1CCN(Cc2ccccc2)CC1` here?
**A.** 3% (inactive)

**Q.** Which inhibition does the source give for `O=C(/C=C/c1cccc(Cl)c1)N1CCC(C(O)CN2CCC3(CC2)CN(C(=O)/C=C/c2cccc(Cl)c2)c2ccccc23)CC1` (stereo unspecified) here?
**A.** 0% (inactive)

**Q.** With `COc1ccc(Cc2nc(N=C(N)Nc3ccccc3)ccc2OC)cc1` as the compound, how does the inhibition read?
**A.** 2% (inactive)

**Q.** With `Cc1cc(Cl)ccc1NC(=O)NCCCCCN1CCC(c2c[nH]c3ccccc23)CC1` as the compound, how does the inhibition read?
**A.** 0% (inactive)

**Q.** With `O=C(C=Cc1ccc(F)cc1)N1CCN(S(=O)(=O)c2ccc(Cl)cc2)CC1` as the compound, how does the inhibition read?
**A.** -2% (inactive)

**Q.** Which inhibition does the source give for `N#Cc1ccc2c(c1)CCN(CCC1CCC(NC(=O)Nc3ccnc4ccccc34)CC1)C2` (stereo unspecified) here?
**A.** 2% (inactive)

**Q.** Which inhibition does the source give for `Nc1ncc(-c2ccsc2)c2ccc(-c3ccc4cn[nH]c4c3)cc12` here?
**A.** 6% (inactive)

**Q.** Which inhibition does the source give for `O=c1cc(NC[C@H]2CCC[C@@H]2NCc2cc(Br)cc(Br)c2)[nH]c2ccccc12` here?
**A.** 2% (inactive)

**Q.** With `COc1ccc(NC(=O)Nc2cccc(-c3cccc(-c4nc5ccc(F)cc5[nH]4)c3)c2)cc1` as the compound, how does the inhibition read?
**A.** 5% (inactive)

**Q.** With `OC(CNc1ccnc(Nc2ccccc2)n1)c1cccc(C(F)(F)F)c1` (stereo unspecified) as the compound, how does the inhibition read?
**A.** -2% (inactive)

**Q.** For `COc1ccc(CNC2CCCC2)cc1-c1ccc(S(=O)(=O)NCCN2CCCC2)s1`, which inhibition is on record?
**A.** -3% (inactive)

**Q.** For `Cc1cccc2[nH]c(-c3ccc(-c4ccc(NC(=O)Nc5cccc(C#N)c5)cc4)cc3)nc12`, which inhibition is on record?
**A.** 6% (inactive)

**Q.** With `CC(C)(C)N1CCC(N(Cc2ccc(-c3ccc(C(F)(F)F)cc3)cc2)C(=O)Cn2c(CCc3cccc(F)c3F)nc(=O)c3cccnc32)CC1` as the compound, how does the inhibition read?
**A.** 3% (inactive)

**Q.** For `CCc1c(CCNCCc2cccc(CCNCCc3ccc(OC)c(OC)c3CC)c2)ccc(OC)c1OC`, which inhibition is on record?
**A.** -6% (inactive)

System: not listed separately
Experiment: inhibition of 3D7 malaria parasite growth – strain 3D7 (AID 2306);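 further: 0% = DMSO wells and 100% = chloroquine plus artemisinin control wells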
Conditions: P. falciparum 3D7 erythrocytic growth, LDH absorbance, 72 h; at 2 µM; stronger effect = higher value

**Q.** For `CN1CCN(Cc2ccc(-c3cccc(-c4nc5ccccc5[nH]4)c3)cc2)CC1`, which growth inhibition is on record?
**A.** 93% (active)

**Q.** For `CNCCCNCc1ccc(-c2ccc(F)c(Cl)c2)o1`, which growth inhibition is on record?
**A.** 100% (active)

**Q.** With `Cc1ccc2nc(-c3cc(-c4ccc(OCc5ccccc5)cc4)cnc3N)[nH]c2c1` as the compound, how does the growth inhibition read?
**A.** 91% (active)

**Q.** With `O=C(Nc1ccc(OC2CCN(Cc3ccccc3)C2)c(Cl)c1)c1ccc(F)cc1` (stereo unspecified) as the compound, how does the growth inhibition read?
**A.** 90% (active)

**Q.** Which growth inhibition does the source give for `Nc1nc2c(c(=O)[nH]1)CN(S(=O)(=O)c1ccc(C(=O)N[C@@H](CCC(=O)O)C(=O)O)cc1)CC2` here?
**A.** 95% (active)

**Q.** For `CCc1cn2c3c(cc(C(=O)N[C@@H](Cc4ccccc4)[C@H](O)CNCC(C)C)cc13)N(C)S(=O)(=O)CC2`, which growth inhibition is on record?
**A.** 98% (active)

**Q.** With `CCN1CCC(N2CCC(C(=O)Nc3cccc(-c4cccc(Cl)c4)c3)CC2)CC1` as the compound, how does the growth inhibition read?
**A.** 91% (active)

**Q.** With `O=C(Nc1cccc(-c2ccc(-c3nc4ccccc4[nH]3)cc2)c1)c1cnn2cccnc12` as the compound, how does the growth inhibition read?
**A.** 87% (active)

**Q.** For `COc1ccc2nc3cc(Cl)ccc3c(NCCCCN)c2c1`, which growth inhibition is on record?
**A.** 101% (active)

**Q.** With `COc1ccc(CNc2nc(NCCc3ccccc3)c3cc(OC)c(OC)cc3n2)cc1OC` as the compound, how does the growth inhibition read?
**A.** 100% (active)

**Q.** Which growth inhibition does the source give for `Cc1ccc(F)c(C(=O)Nc2cccc(-c3nn4ccccc4c3-c3ccnc(Nc4cccc(F)c4)n3)c2)c1F` here?
**A.** 98% (active)

**Q.** Which growth inhibition does the source give for `CN(C)CCNC(=O)N1CCCN(c2ncnc3cc(-c4ccc(Cl)cc4)sc23)CC1` here?
**A.** 98% (active)

**Q.** With `CCCC(C)Nc1nc(C)cc(N[C@@H](Cc2ccccc2)C(=O)NCCOc2ccccc2)n1` (stereo partly specified) as the compound, how does the growth inhibition read?
**A.** 101% (active)

**Q.** With `CCCc1cn2c3c(cc(C(=O)N[C@@H](Cc4ccccc4)[C@H](O)CNC4CCCCC4)cc13)N(C)S(=O)(=O)CC2` as the compound, how does the growth inhibition read?
**A.** 99% (active)

**Q.** For `CC(CCCCCC(=O)Nc1ccc(CC(C)NCCc2cccc(Cl)c2)cc1)NCCc1cccc(Cl)c1` (stereo unspecified), which growth inhibition is on record?
**A.** 91% (active)

**Q.** With `COc1cc(CNC2Cc3ccccc3C2)ccc1Oc1ccc2nc[nH]c2c1` as the compound, how does the growth inhibition read?
**A.** 98% (active)

**Q.** For `CCCCCCNc1cc(C)nc(/N=C(\N)Nc2cccc(C(F)(F)F)c2)n1`, which growth inhibition is on record?
**A.** 100% (active)

**Q.** For `Cc1ccc(-c2nc(Nc3ccncc3)c3ccccc3n2)s1`, which growth inhibition is on record?
**A.** 95% (active)

**Q.** Which growth inhibition does the source give for `CC(C)CCN1CCCN(Cc2cccc(C(=O)Nc3ccc(C(C)(C)C)cc3)c2)CC1` here?
**A.** 85% (active)

**Q.** With `O=C(Nc1ccc(-c2ccccc2)cc1)Nc1cccc(Cn2ncc(N3CCCNCC3)c(Cl)c2=O)c1` as the compound, how does the growth inhibition read?
**A.** 102% (active)

**Q.** With `CN(C)c1ccc(-c2csc(C(=O)NCC3CCN(Cc4ccc(C(C)(C)C)cc4)C3)c2)cc1` (stereo unspecified) as the compound, how does the growth inhibition read?
**A.** 97% (active)

**Q.** For `CCCCCCN1CCC(NCc2cccc(C#N)c2)CC1`, which growth inhibition is on record?
**A.** 97% (active)

**Q.** Which growth inhibition does the source give for `CC(NC(=O)c1ccc(O)c(-c2ccc(Cl)c(Cl)c2)c1)C(=O)NCCN1CCOCC1` (stereo unspecified) here?
**A.** 87% (active)

**Q.** For `O=C(Nc1cc(F)cc(F)c1)N1CCOC(CCN2CCC3(CCc4ccccc43)CC2)(c2ccc(Cl)c(Cl)c2)C1` (stereo unspecified), which growth inhibition is on record?
**A.** 100% (active)

**Q.** Which growth inhibition does the source give for `O=C(Nc1ccc(OC2CCN(Cc3ccc(F)cc3)CC2)c(Cl)c1)c1ccccc1` here?
**A.** 90% (active)

**Q.** With `O=C(NCCCCN1CCC(c2ccc3c(c2OCCO)CCCC3)CC1)c1ccc(-c2ccc(C(F)(F)F)cc2)cc1` as the compound, how does the growth inhibition read?
**A.** 98% (active)

**Q.** For `O=C(Nc1ccccc1)N(Cc1cccc(-c2ccc(CNCCc3ccccc3)cc2)c1)C1CCN(Cc2ccccc2)CC1`, which growth inhibition is on record?
**A.** 101% (active)

**Q.** For `O=C(/C=C/c1cccc(Cl)c1)N1CCC(C(O)CN2CCC3(CC2)CN(C(=O)/C=C/c2cccc(Cl)c2)c2ccccc23)CC1` (stereo unspecified), which growth inhibition is on record?
**A.** 91% (active)

**Q.** Which growth inhibition does the source give for `COc1ccc(Cc2nc(N=C(N)Nc3ccccc3)ccc2OC)cc1` here?
**A.** 93% (active)

**Q.** With `Cc1cc(Cl)ccc1NC(=O)NCCCCCN1CCC(c2c[nH]c3ccccc23)CC1` as the compound, how does the growth inhibition read?
**A.** 91% (active)

**Q.** For `O=C(C=Cc1ccc(F)cc1)N1CCN(S(=O)(=O)c2ccc(Cl)cc2)CC1`, which growth inhibition is on record?
**A.** 91% (active)

**Q.** Which growth inhibition does the source give for `N#Cc1ccc2c(c1)CCN(CCC1CCC(NC(=O)Nc3ccnc4ccccc34)CC1)C2` (stereo unspecified) here?
**A.** 104% (active)

**Q.** Which growth inhibition does the source give for `Nc1ncc(-c2ccsc2)c2ccc(-c3ccc4cn[nH]c4c3)cc12` here?
**A.** 95% (active)

**Q.** For `O=c1cc(NC[C@H]2CCC[C@@H]2NCc2cc(Br)cc(Br)c2)[nH]c2ccccc12`, which growth inhibition is on record?
**A.** 101% (active)

**Q.** With `COc1ccc(NC(=O)Nc2cccc(-c3cccc(-c4nc5ccc(F)cc5[nH]4)c3)c2)cc1` as the compound, how does the growth inhibition read?
**A.** 99% (active)

**Q.** With `OC(CNc1ccnc(Nc2ccccc2)n1)c1cccc(C(F)(F)F)c1` (stereo unspecified) as the compound, how does the growth inhibition read?
**A.** 100% (active)

**Q.** Which growth inhibition does the source give for `COc1ccc(CNC2CCCC2)cc1-c1ccc(S(=O)(=O)NCCN2CCCC2)s1` here?
**A.** 96% (active)

**Q.** With `Cc1cccc2[nH]c(-c3ccc(-c4ccc(NC(=O)Nc5cccc(C#N)c5)cc4)cc3)nc12` as the compound, how does the growth inhibition read?
**A.** 101% (active)

**Q.** Which growth inhibition does the source give for `CC(C)(C)N1CCC(N(Cc2ccc(-c3ccc(C(F)(F)F)cc3)cc2)C(=O)Cn2c(CCc3cccc(F)c3F)nc(=O)c3cccnc32)CC1` here?
**A.** 100% (active)

**Q.** Which growth inhibition does the source give for `CCc1c(CCNCCc2cccc(CCNCCc3ccc(OC)c(OC)c3CC)c2)ccc(OC)c1OC` here?
**A.** 81% (active)
